# Data from paper PMC7862700, “An all-to-all approach to the identification of sequence-specific readers for epigenetic DNA modifications on cytosine”.
# Columns and labels:
# Assay in all cases: DAPPL (digital affinity profiling via proximity ligation, sequencing); 10 mM Tris-HCl pH 7.5, 50 mM NaCl, 1 mM DTT, 4% glycerol, room temperature, 30 min; GST-TFs on glutathione beads, 16-mer random dsDNA library, 0.1% formaldehyde crosslink after washing; high values mean tight binding
# [1] = biological target: T1, FLI1 (Homo sapiens, UniProt Q01543 1-452); settings: protein: recombinant; tags: N-terminal GST; dsDNA, one strand shown
# T1 sequence: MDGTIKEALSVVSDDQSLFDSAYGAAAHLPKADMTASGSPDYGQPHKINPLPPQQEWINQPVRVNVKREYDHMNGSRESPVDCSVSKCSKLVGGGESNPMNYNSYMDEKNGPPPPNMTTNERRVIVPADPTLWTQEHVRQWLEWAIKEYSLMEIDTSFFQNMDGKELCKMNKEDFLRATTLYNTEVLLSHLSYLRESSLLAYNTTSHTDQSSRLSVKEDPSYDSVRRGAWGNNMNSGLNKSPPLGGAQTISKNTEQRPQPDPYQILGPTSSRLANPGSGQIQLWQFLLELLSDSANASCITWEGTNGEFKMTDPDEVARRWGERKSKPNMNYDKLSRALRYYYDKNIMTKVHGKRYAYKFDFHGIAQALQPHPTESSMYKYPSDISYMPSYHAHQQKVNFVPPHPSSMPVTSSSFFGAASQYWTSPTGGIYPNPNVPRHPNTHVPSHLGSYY
# In short: (§1)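 In yeast, human transcription factors were expressed with a GST fusion, then pulled down on glutathione beads and given DNA barcodes. Pooled with a tag-only sample, they were exposed to 200 nmole of a 16-mer random double-stranded DNA library (Tris/NaCl/DTT/glycerol buffer, room temperature, 30 min), washed, crosslinked with 0.1% formaldehyde, proximity-ligated using BsaI/T4 ligase for 1 h at 37 °C, PCR-amplified and read on an Illumina NextSeq500. Each hexamer's frequency of reads for a factor, divided by the matching frequency for the tag-only sample, gives the binding signal.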
# [2] = biological target: T2, ELK1 (Homo sapiens, UniProt P19419 1-428); settings: protein: recombinant; tags: N-terminal GST; dsDNA, one strand shown
# T2 sequence: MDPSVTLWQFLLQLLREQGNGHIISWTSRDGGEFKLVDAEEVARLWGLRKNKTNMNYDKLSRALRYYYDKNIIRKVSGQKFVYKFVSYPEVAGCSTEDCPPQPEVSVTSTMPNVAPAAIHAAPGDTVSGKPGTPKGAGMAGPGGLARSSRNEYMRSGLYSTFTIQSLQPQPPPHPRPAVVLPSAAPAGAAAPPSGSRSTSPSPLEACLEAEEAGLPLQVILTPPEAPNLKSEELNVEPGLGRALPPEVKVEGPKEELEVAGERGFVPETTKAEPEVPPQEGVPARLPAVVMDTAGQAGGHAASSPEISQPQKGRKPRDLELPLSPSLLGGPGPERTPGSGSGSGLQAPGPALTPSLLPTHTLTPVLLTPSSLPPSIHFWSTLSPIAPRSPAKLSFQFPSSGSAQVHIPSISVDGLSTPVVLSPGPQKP
# In short: as §1
# [3] = biological target: T3, GABPA (Homo sapiens, UniProt Q06546 1-454); settings: protein: recombinant; tags: N-terminal GST; dsDNA, one strand shown
# T3 sequence: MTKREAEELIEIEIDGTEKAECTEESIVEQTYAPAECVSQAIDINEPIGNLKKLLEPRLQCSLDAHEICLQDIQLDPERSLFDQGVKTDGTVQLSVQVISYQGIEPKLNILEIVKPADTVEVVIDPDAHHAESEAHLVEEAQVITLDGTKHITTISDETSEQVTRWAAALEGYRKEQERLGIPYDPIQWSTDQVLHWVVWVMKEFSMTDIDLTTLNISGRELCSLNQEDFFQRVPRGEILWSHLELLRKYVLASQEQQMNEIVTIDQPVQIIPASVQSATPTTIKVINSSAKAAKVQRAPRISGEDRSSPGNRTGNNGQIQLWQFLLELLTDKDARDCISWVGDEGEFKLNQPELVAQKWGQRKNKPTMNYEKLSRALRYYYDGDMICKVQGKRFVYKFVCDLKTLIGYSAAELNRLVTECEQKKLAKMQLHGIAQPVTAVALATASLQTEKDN
# In short: as §1
# [4] = biological target: T4, ERG (Homo sapiens, UniProt P11308 1-479); settings: protein: recombinant; tags: N-terminal GST; dsDNA, one strand shown
# T4 sequence: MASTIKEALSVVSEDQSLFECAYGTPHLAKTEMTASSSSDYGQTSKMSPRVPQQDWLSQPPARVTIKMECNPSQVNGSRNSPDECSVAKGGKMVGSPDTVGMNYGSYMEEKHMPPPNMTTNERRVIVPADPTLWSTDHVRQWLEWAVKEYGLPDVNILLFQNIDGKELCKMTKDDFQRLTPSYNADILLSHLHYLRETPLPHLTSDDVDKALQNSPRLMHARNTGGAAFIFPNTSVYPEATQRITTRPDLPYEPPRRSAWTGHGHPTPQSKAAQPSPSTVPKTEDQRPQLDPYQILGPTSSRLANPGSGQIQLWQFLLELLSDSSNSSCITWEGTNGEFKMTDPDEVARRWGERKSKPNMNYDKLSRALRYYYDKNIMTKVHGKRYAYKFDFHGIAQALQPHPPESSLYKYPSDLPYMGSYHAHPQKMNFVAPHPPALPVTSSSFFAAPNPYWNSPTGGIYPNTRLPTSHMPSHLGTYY
# In short: as §1
# [5] = biological target: ELF1 (Homo sapiens, UniProt P32519 1-619); settings: protein: recombinant; tags: N-terminal GST; dsDNA, one strand shown
# Sequence of ELF1 (P32519 whole entry): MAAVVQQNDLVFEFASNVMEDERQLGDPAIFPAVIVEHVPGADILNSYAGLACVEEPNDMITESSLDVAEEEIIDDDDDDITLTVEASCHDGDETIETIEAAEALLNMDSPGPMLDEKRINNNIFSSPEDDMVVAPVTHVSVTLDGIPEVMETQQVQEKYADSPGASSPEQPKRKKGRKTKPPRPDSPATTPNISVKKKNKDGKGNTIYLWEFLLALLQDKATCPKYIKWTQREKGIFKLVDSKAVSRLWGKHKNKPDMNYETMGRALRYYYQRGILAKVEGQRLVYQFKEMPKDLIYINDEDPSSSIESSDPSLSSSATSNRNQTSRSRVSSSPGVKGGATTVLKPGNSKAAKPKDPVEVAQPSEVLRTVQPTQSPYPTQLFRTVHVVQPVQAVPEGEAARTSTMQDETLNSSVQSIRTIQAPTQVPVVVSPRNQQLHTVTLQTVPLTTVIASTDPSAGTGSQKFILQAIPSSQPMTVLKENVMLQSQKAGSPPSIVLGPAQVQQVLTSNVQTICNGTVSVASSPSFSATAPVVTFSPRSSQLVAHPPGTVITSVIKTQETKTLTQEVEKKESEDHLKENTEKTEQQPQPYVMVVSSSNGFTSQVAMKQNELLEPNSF
# In short: as §1
# [6] = biological target: T5, EHF (Homo sapiens, UniProt Q9NZC4 1-300); settings: protein: recombinant; tags: N-terminal GST; dsDNA, one strand shown
# T5 sequence: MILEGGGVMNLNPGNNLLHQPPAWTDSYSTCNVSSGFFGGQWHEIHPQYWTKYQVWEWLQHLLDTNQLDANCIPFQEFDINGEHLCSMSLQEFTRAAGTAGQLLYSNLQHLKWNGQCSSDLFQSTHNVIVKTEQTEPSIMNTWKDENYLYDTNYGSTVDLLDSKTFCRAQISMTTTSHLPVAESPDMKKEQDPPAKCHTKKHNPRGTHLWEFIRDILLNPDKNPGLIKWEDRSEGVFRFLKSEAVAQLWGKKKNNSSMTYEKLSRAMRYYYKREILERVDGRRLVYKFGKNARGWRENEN
# In short: as §1
# [7] = biological target: SPI1 (Homo sapiens, UniProt P17947 1-270); settings: protein: recombinant; tags: N-terminal GST; dsDNA, one strand shown
# In short: as §1
# [8] = biological target: SPIB (Homo sapiens, UniProt Q01892 1-262); settings: protein: recombinant; tags: N-terminal GST; dsDNA, one strand shown
# Sequence of SPIB (Q01892 whole entry): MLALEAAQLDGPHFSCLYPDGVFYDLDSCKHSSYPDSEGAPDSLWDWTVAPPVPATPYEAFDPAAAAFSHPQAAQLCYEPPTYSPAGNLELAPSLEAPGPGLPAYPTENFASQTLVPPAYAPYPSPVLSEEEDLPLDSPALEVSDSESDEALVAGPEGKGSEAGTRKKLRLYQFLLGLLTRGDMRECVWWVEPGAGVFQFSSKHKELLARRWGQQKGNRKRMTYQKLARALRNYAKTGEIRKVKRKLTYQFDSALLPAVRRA
# In short: as §1
# [9] = biological target: T6, ELK3 (Homo sapiens, UniProt P41970 1-407); settings: protein: recombinant; tags: N-terminal GST; dsDNA, one strand shown
# T6 sequence: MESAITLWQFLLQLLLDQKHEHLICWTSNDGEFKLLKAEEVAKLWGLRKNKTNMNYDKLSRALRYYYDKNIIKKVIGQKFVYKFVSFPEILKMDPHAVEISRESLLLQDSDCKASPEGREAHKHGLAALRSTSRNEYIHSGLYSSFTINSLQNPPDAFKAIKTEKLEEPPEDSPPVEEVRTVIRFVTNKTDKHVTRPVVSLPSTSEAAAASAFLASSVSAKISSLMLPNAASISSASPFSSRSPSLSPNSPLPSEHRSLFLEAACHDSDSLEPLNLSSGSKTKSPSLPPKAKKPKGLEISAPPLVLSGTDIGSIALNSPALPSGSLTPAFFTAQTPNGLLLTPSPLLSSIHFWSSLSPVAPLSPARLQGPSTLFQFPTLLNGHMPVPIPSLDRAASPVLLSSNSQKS
# In short: as §1
# [10] = biological target: T7, FEV (Homo sapiens, UniProt Q99581 1-238); settings: protein: recombinant; tags: N-terminal GST; dsDNA, one strand shown
# T7 sequence: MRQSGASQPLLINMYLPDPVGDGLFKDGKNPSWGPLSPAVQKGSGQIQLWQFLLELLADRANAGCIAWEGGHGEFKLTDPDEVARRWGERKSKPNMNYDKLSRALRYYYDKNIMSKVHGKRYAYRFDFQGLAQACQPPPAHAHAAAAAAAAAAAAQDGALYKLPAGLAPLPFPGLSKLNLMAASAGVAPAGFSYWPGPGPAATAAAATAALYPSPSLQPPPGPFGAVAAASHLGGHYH
# In short: as §1
# [11] = biological target: ETV5 (Homo sapiens, UniProt P41161 1-510); settings: protein: recombinant; tags: N-terminal GST; dsDNA, one strand shown
# Sequence of ETV5 (P41161 whole entry): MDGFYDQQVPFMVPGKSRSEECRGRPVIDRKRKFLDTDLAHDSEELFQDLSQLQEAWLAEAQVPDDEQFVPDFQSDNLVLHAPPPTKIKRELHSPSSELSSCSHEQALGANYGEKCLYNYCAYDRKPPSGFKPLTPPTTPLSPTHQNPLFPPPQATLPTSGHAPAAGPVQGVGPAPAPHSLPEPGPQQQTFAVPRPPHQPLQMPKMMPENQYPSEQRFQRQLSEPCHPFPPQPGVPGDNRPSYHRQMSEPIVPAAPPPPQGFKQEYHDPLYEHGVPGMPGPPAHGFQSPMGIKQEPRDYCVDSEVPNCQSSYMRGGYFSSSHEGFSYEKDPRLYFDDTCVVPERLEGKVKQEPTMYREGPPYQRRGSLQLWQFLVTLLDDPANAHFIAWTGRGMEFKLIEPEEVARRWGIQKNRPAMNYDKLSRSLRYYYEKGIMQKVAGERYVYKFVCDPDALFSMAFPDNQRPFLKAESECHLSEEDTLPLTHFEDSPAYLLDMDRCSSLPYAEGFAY
# In short: as §1
# [12] = biological target: HSF1 (Homo sapiens, UniProt Q00613 1-529); settings: protein: recombinant; tags: N-terminal GST; chain copies: 3; dsDNA, one strand shown
# Sequence of HSF1 (Q00613 whole entry): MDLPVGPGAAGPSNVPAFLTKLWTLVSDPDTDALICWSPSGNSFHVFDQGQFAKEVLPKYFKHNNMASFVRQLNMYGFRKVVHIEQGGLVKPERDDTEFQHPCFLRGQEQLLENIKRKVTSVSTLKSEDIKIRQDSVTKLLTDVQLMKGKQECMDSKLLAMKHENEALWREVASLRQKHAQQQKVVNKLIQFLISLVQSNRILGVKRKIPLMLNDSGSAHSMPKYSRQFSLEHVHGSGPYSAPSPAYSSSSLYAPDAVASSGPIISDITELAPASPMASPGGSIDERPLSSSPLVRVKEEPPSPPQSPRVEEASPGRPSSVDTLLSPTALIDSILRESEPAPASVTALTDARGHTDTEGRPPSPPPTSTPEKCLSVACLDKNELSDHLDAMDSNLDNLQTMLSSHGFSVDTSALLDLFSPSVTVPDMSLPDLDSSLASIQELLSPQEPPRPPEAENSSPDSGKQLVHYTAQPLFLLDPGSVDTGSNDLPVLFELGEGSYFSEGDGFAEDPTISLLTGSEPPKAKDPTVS
# In short: as §1
# [13] = biological target: T8, SPIC (Homo sapiens, UniProt Q8N5J4 1-248); settings: protein: recombinant; tags: N-terminal GST; dsDNA, one strand shown
# T8 sequence: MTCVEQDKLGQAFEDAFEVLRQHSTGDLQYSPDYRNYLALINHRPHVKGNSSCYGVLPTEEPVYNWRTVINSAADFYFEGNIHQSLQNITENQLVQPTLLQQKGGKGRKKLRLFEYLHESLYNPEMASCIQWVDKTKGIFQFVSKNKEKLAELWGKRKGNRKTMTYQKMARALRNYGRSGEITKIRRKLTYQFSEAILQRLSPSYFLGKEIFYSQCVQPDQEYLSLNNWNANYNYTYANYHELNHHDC
# In short: as §1
# [14] = biological target: ELF4 (Homo sapiens, UniProt Q99607 1-663); settings: protein: recombinant; tags: N-terminal GST; dsDNA, one strand shown
# Sequence of ELF4 (Q99607 whole entry): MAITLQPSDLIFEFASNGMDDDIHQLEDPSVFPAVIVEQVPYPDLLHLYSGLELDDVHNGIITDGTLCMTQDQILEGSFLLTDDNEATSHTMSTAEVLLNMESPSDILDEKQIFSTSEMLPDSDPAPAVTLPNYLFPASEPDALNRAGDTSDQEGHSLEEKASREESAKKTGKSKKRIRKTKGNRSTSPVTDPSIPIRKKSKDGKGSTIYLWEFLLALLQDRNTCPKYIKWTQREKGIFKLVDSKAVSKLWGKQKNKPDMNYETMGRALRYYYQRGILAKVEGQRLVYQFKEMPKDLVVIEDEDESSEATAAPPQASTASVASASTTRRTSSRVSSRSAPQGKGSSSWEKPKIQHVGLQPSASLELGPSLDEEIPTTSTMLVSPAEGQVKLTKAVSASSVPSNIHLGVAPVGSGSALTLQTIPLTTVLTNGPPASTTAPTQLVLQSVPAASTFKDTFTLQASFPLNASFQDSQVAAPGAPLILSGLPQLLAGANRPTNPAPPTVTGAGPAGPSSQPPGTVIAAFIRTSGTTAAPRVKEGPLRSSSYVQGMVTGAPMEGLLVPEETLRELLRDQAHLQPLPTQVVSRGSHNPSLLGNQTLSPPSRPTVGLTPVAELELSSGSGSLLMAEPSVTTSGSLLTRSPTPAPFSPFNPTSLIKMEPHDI
# In short: as §1
# [15] = biological target: T9, ELK4 (Homo sapiens, UniProt P28324-2 1-405); settings: protein: recombinant; tags: N-terminal GST; dsDNA, one strand shown
# T9 sequence: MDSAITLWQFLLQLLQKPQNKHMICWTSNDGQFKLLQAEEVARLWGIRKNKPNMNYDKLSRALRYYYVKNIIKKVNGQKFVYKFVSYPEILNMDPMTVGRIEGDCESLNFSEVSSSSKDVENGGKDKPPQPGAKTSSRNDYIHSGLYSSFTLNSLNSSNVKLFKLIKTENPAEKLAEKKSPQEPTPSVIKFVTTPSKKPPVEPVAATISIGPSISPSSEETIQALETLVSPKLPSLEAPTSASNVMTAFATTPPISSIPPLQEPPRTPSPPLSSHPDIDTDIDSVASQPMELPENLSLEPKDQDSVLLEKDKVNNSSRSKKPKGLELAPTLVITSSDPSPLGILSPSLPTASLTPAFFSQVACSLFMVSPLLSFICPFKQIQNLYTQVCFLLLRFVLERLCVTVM
# In short: as §1
# [16] = biological target: T10, ETV2 (Homo sapiens, UniProt O00321 1-342); settings: protein: recombinant; tags: N-terminal GST; dsDNA, one strand shown
# T10 sequence: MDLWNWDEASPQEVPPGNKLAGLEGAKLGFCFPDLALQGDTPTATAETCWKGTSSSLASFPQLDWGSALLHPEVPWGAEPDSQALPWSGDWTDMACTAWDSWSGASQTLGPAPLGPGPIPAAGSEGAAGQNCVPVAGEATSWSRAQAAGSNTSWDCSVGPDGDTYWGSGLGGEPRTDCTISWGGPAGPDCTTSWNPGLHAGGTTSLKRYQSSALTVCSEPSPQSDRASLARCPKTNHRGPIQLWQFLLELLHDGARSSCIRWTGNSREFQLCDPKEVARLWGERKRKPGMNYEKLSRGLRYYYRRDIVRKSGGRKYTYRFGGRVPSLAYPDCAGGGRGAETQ
# In short: as §1
# [17] = biological target: T11, ELF3 (Homo sapiens, UniProt P78545 1-371); settings: protein: recombinant; tags: N-terminal GST; dsDNA, one strand shown
# T11 sequence: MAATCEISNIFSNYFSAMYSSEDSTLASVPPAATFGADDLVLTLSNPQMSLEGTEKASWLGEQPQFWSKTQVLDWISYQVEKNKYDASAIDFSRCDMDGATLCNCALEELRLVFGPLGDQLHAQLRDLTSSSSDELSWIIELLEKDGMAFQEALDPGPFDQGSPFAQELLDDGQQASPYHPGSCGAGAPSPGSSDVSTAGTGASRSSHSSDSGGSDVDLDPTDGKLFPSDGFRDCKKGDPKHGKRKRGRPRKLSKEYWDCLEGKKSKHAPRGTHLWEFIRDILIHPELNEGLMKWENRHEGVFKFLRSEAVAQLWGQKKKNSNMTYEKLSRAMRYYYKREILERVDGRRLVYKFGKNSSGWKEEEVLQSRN
# In short: as §1
# [18] = biological target: ETV1 (Homo sapiens, UniProt P50549 1-477); settings: protein: recombinant; tags: N-terminal GST; dsDNA, one strand shown
# Sequence of ETV1 (P50549 whole entry): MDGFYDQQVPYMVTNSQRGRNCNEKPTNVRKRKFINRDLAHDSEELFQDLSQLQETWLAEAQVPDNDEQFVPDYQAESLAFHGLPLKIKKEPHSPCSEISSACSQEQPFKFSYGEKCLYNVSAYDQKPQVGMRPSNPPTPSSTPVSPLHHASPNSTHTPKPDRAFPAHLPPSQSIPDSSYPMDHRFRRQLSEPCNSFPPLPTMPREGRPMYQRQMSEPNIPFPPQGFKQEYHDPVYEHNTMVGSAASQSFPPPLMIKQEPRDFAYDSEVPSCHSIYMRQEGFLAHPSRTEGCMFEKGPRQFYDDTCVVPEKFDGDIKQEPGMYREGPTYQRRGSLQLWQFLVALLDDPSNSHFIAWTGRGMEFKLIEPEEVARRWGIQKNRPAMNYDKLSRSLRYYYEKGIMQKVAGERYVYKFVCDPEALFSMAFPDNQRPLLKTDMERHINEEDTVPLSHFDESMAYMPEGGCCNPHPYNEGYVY
# In short: as §1
sequence,measurement,setting,value
CGTTCC,binding signal,[1],"1.43 fold enrichment (6-mer frequency, TF over GST control)"
same,binding signal,[2],"1.35 fold enrichment (6-mer frequency, TF over GST control)"
same,binding signal,[3],"1.29 fold enrichment (6-mer frequency, TF over GST control)"
same,binding signal,[4],"1.45 fold enrichment (6-mer frequency, TF over GST control)"
same,binding signal,[5],"1.44 fold enrichment (6-mer frequency, TF over GST control)"
same,binding signal,[6],"1.42 fold enrichment (6-mer frequency, TF over GST control)"
same,binding signal,[7],"1.44 fold enrichment (6-mer frequency, TF over GST control)"
same,binding signal,[8],"1.54 fold enrichment (6-mer frequency, TF over GST control)"
same,binding signal,[9],"1.46 fold enrichment (6-mer frequency, TF over GST control)"
same,binding signal,[10],"1.5 fold enrichment (6-mer frequency, TF over GST control)"
same,binding signal,[11],"1.47 fold enrichment (6-mer frequency, TF over GST control)"
same,binding signal,[12],"1.44 fold enrichment (6-mer frequency, TF over GST control)"
same,binding signal,[13],"1.51 fold enrichment (6-mer frequency, TF over GST control)"
same,binding signal,[14],"1.47 fold enrichment (6-mer frequency, TF over GST control)"
same,binding signal,[15],"1.31 fold enrichment (6-mer frequency, TF over GST control)"
same,binding signal,[16],"1.33 fold enrichment (6-mer frequency, TF over GST control)"
same,binding signal,[17],"1.27 fold enrichment (6-mer frequency, TF over GST control)"
same,binding signal,[18],"1.47 fold enrichment (6-mer frequency, TF over GST control)"
